Screens: PubChem, National Center for Advancing Translational Sciences (NCATS)
This is a sample that favours compounds with a hit; in the whole collection about 19% have one here.
TDP1 cell noCPT = qHTS for Inhibitors of human tyrosyl-DNA phosphodiesterase 1 (TDP1): qHTS in cells in absence of CPT; DT40 Tdp1-/- hTDP1 cells, no CPT, ATP luminescence, 48 h; Potency, µM (doses to about 46.2 µM), without a hit: at the highest dose activity change, negative = growth inhibition, most hits filed as inhibitors; 420,000 tested, 15% active; note: potency is the fitted concentration of half-maximal effect; nearly all actives have a fitted effect of over 55% in size
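Chicken DT40 Tdp1-/- cells complemented with human TDP1, screened without camptothecin (DMSO vehicle only), 400 cells/well. Compounds pin-transferred, cells incubated at 37 °C for at least 48 hr. Growth read as ATP-dependent luminescence (CellTiter-Glo, 30 min at RT).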
IL1B secr inh = qHTS for Inhibitors of Inflammasome Signaling: IL-1-beta AlphaLISA Primary Screen; 360,000 tested, 4.7% active; activity change, % at 57.5 µM; THP-1 LPS/ATP IL-1B secretion, AlphaLISA, 16 h; active compounds read low; in the data active = activity change below about -50%; inconclusive = mostly about -30% to -49%
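Secreted IL-1B measured by AlphaLISA bead assay after 16 h compound exposure of THP-1 cells; compounds (final up to 57.5 uM) added 1 h before LPS (250 ng/mL) and ATP (1.25 mM) stimulation; lower signal means less secretion.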
TDP1 inh = qHTS Assay for Inhibitors of Tyrosyl-DNA Phosphodiesterase (TDP1); 350,000 tested, 0.28% active; AID 485290, 2010; Potency, µM (series often up to 130 µM), for inactives: top-dose activity change, negative = inhibition, most hits filed as inhibitors; recombinant TDP1, AlphaScreen DNA substrate cleavage; Tyrosyl-DNA phosphodiesterase 1 (Homo sapiens), Q9NUW8; note: potency is the fitted concentration of half-maximal effect; nearly all actives have a fitted effect of over 40% in size
Target sequence (Q9NUW8 whole entry, looked up): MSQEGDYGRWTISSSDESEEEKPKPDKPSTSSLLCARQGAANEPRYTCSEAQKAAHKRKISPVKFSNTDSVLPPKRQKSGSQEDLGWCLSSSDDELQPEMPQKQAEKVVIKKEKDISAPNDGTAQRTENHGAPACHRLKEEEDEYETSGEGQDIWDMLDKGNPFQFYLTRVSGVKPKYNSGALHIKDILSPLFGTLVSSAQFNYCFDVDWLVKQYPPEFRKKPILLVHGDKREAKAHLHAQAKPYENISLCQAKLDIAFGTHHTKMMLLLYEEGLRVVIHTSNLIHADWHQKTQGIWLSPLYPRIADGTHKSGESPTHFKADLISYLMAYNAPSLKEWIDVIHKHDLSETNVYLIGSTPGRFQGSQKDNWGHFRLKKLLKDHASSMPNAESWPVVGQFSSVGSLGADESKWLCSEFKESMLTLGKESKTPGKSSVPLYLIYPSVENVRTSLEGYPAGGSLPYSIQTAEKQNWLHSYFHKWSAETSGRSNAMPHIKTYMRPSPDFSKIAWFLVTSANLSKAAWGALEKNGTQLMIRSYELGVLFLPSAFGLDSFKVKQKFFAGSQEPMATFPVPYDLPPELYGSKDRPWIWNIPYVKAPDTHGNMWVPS
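E. coli-derived human Tdp1, 1 nM final. Cpd preinc 15 min RT; substrate 15 nM final, 5 min RT; AS bead mix 10 ug/ml final, 10 min RT. Signal loss = tyrosine-FITC cleavage. No-enzyme wells = max signal.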
ELG1 repair inh = qHTS screen for small molecules that inhibit ELG1-dependent DNA repair in human embryonic kidney (HEK293T) cells expressing luciferase-tagged ELG1; HEK293T ELG1-luciferase reporter, luminescence, 16 h; DNA damage induced by 5-fluorouridine; AID 504467, 2011; 330,000 tested, 2.3% active; Potency, µM (top dose mostly 46.1 µM), inactives show top-dose activity change, negative = inhibition, usual class: inhibitors; note: potency is the fitted concentration of half-maximal effect; nearly all actives have a fitted effect of over 55% in size
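Step one: seed 2,000 cells per well. Step two: pin-transfer compound or DMSO alongside 5-fluorouridine. Step three: incubate 16 hr, 37 °C, 5% CO2. Step four: add ONE-Glo, wait 30 min, read luminescence.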
DT40 TDP1 CPT = qHTS for Inhibitors of human tyrosyl-DNA phosphodiesterase 1 (TDP1): qHTS in cells in presence of CPT | chicken DT40 Tdp1-/-;hTDP1 cells + 20 nM CPT, ATP luminescence, 48 h | Potency, µM (titrated, usually from 46.2 µM), for the others: top-dose activity change, negative = growth inhibition, actives largely listed as inhibitors | 420,000 tested, 12% active; note: potency is the fitted concentration of half-maximal effect; nearly all actives have a fitted effect of over 55% in size
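Chicken DT40 Tdp1-/- cells complemented with human TDP1, 400 cells/well, exposed to compounds plus 20 nM camptothecin for at least 48 h at 37 C; viability read as ATP content by CellTiter-Glo luminescence.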
Giardia kill = Small Molecules that selectively kill Giardia lamblia: qHTS. Giardia lamblia trophozoite viability. activity change, % at 7.66 µM, hits read low. 340,000 tested, 0.15% active; in the data active = activity change below about -80%; inconclusive = between about -30% and that limit;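 note: parasites exposed to compound for two days anaerobically before the ATP read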
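Giardia trophozoites, 100 cells per well, were exposed to compounds for 48 hrs at 37 deg C under anaerobic conditions; viability was then read as ATP content by bioluminescence after 15-30 min at room temperature.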
Active calls of the source: *; ? = inconclusive; . = no result shown; [ ] = dose if it differs, or a comment. Unless noted, calls come from the whole dose curve; as a rule, active = well fitted curve in the direction sought with a large enough effect; inconclusive = small, poorly fitted or top-dose-only effect, or another doubt; inactive = no such curve, though single readings can be large; an effect the other way counts as inactive or inconclusive. % is set by controls: 0 for no effect and ±100 for the full control effect.

SMILES	TDP1 cell noCPT	IL1B secr inh	TDP1 inh	ELG1 repair inh	DT40 TDP1 CPT	Giardia kill
COc1cccc(C(O)c2ncc(-c3ccccc3)[nH]2)c1 (centres undefined)	-23%	18	.	.	?	.
COc1ccc(C2=NN(C(=O)CN3CCCCC3)C(c3ccc(C)cc3)C2)cc1 (centres undefined)	?	-87*	-11%	-7%	?	-16
CC(=O)NC(Cc1ccccc1C)C(=O)NC1CCN(c2ncccc2[N+](=O)[O-])CC1 (centres undefined)	.	.	3%	12%	.	.
CC(C)c1nnc(NC(=O)CCC(=O)N2CCN(Cc3ccc(F)cc3)CC2)s1	-15%	11	2%	-8%	?	-13
COCCn1c(=NC(=O)c2ccc3c(c2)OCCO3)sc2cc(S(N)(=O)=O)ccc21	?	-3	1%	27%	-24%	21
CSc1nncc(/C(C)=N\Nc2cccc(C)c2)n1	-18%	3	4%	10%	-15%	1
CC(Sc1nnc(-c2ccco2)n1C)C(=O)Nc1nccs1 (centres undefined)	-9%	-1	-1%	?	-25%	12
Cc1cccc(NC(=O)c2ccc(OCc3c(C)noc3C)cc2)n1	13µM*	53	0%	-1%	?	-13
Nc1c(CC(=O)O)cccc1C(=O)c1ccccc1	1%	.	.	.	11%	.
O=C1C(Nc2ccccc2)=C(NS(=O)(=O)c2ccccc2)C(=O)c2ccccc21	?	-9	0%	3%	-29%	-12
Cc1ccc(NS(=O)(=O)c2cccc3cccnc23)c(Br)c1	-17%	-8	.	-1%	15%	-9
O=C(Cn1c(=O)n(Cc2nc(-c3ccccc3)no2)c(=O)c2cc3c(cc21)OCO3)Nc1cccc(C(F)(F)F)c1	9.2µM*	.	0%	.	13µM*	.
Cc1cccc(NC(=O)c2cc(-c3ccc(C)s3)nc3ccccc23)n1	13µM*	-9	-4%	6.5µM*	18µM*	-10
CC(=O)Nc1cc(-c2ccc(N)nc2)cn2c(-c3cccc(C(F)(F)F)c3)cnc12	15µM*	0	.	.	?	.
CCCCC(CC)CNC(=O)CCCc1nnc2n(CCC)c(=O)c3sccc3n12 (centres undefined)	23µM*	.	0%	.	21µM*	.
CCCCNCCCOc1cccc(Cl)c1Cl	?	-64*	2%	26%	15µM*	-2
CC(C)CC1N=C2c3ccccc3N=C(SCC(=O)NCCc3ccc(Cl)cc3)N2C1=O (centres undefined)	?	.	1%	.	?	.
CCOC(=O)/C(C#N)=C/c1cc(C)n(-c2ccccc2)c1C	21µM*	-12	3%	?	16µM*	-19
O=C(NCC(=O)N1CCOCC1)c1ccc(Cl)c(Cl)c1	-22%	8	0%	?	2%	2
Cn1c(C(=O)N2CCN(c3ncccn3)CC2)cc2c(=O)n(C)c3ccccc3c21	21µM*	-9	2%	9.2µM*	?	-11
CCCCCCCCN1C(=O)[C@H](CC(=O)NCc2ccc(OC)c(OC)c2)C[C@@]2(C(=O)OCC)CCCC=C12	?	-77*	.	.	?	.
Cc1cccc(-c2ccc(-c3cc(=O)oc4cc(C)cc(C)c34)cc2)c1	.	.	-5%	.	.	.
Cc1ccc2onc(CC(=O)N3CCN(c4ccc(F)cc4)CC3)c2c1	?	.	-3%	.	15µM*	.
CC(C)C[C@H]1CN([C@@H](Cc2ccccc2)CN2CCCC2CN2C(=S)NC[C@@H]2Cc2ccccc2)C(=S)N1CC1CCCCC1 (some centres undefined)	7.3µM*	-7	.	.	6.5µM*	.
CC1=C(C(=O)Nc2cccc(F)c2)C2(CCCCC2)OC1=O	?	.	3%	.	?	.
SMILES	TDP1 cell noCPT	IL1B secr inh	TDP1 inh	ELG1 repair inh	DT40 TDP1 CPT	Giardia kill
COc1cccc(NC(=O)Cn2nnc(-c3ccccc3N)n2)c1	-19%	10	7%	-4%	-18%	0
O=C(N/C(=C/C=C/c1ccccc1)C(=O)N1CCCCC1)c1ccc([N+](=O)[O-])cc1	?	-8	10%	23µM*	?	12
COc1cccc(C(=O)Nc2cccc(-c3nnc(-c4ccccc4)o3)c2)c1	18µM*	104	.	.	?	-5
CC(C)(C)C(=O)Nc1ccc(C(=O)CN2C(=O)NC3(CCOc4ccccc43)C2=O)cc1 (centres undefined)	?	0	0%	-21%	?	-13
O=[N+]([O-])c1nccn1CCCCCCCCCCCN1CCOCC1	?	-1	.	.	?	.
COc1cc(C2c3cc(O)c(OC)cc3CC(C(=O)O)C2CO)ccc1O (centres undefined)	2%	9	.	.	6%	3
CCOc1ccc(NC(=O)CN(C)C(=O)CCNC(=O)c2ccc(Br)cc2)cc1OCC	-19%	-8	-8%[0.505 µM]	15%	-9%	-4
Cc1ccccc1NC(=O)Cc1nc(COC(=O)c2nccnc2N)cs1	-16%	-18	.	.	-10%	.
CCCOc1ccc(C2NC(=O)NC2=O)cc1 (centres undefined)	1%	27	3%[56.1 µM]	-4%	-16%	7
CC(C)(C)c1ccc(S(=O)(=O)/C=C/C#N)cc1	0.56µM*	.	17%[56.1 µM]	.	0.79µM*	.
Cc1cccc(OCC(=O)Nc2cccc(OCc3cc(=O)n4cccc(C)c4n3)c2)c1	15µM*	.	3%	.	21µM*	.
CON(C)C(=O)CC(CN(Cc1ccccc1)C(=O)OC(C)(C)C)c1ccc(Cl)cc1 (centres undefined)	?	-61*	-3%	?	23µM*	9
Cc1ccc(-c2cc(-c3ccccc3O)nc(N/N=C/c3cccnc3)n2)cc1	12µM*	6	4%	?	16µM*	9
